In PubChem BioAssay (EPA / NIEHS):
Activity calls are given as the source filed them. How the source made its calls: active means hit-call score of the fitted dose curve at least 0.9, where 1 is the maximum; inactive means score below 0.9.

Tests used:
[1] = target: CCAAT/enhancer-binding protein beta (Homo sapiens) (UniProt P17676); assay: ATG_C_EBP_CIS: Attagene CIS-FACTORIAL HepG2 Assay for human CCAAT/Enhancer Binding Protein (C/EBP) beta (AID 2282927); details: HepG2 Attagene cis-factorial transcription factor reporter; actives raise or lower the signal
CCAAT/enhancer-binding protein beta (Homo sapiens), sequence (P17676 whole entry, looked up): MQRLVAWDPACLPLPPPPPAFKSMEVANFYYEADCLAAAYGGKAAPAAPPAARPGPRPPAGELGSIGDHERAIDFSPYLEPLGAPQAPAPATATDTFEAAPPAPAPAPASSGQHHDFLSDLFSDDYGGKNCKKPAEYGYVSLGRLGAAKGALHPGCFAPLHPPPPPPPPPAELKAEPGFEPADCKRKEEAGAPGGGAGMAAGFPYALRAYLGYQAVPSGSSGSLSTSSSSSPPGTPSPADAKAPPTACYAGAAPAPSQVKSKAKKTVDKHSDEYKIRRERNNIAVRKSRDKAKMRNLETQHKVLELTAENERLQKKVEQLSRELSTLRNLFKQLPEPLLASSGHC
Method in brief: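 HepG2, transient MRTU transfection, 24 h treatment. RT-PCR plus CE fluorescence; DMSO negative control, bidirectional fit.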

[2] = ATG_CMV_CIS: Attagene CIS-FACTORIAL HepG2 Assay for human CMV (Internal Marker) (AID 2282928); details: HepG2 CMV promoter reporter, transcription factor profiling; actives raise or lower the signal;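 further: endpoint acts as a background internal control marker rather than a target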
Method in brief: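 After transient transfection of HepG2 with reporter transcription units driven by cis-regulatory promoters, cells receive test chemical for 24 h. Labeled reporter amplicons, digested with HpaI, are sized and quantified by capillary electrophoresis against DMSO.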

[3] = ATG_AP_1_CIS: Attagene CIS-FACTORIAL HepG2 Assay for human Activator Protein 1 (AP-1) (AID 2282931); details: HepG2 Attagene cis-factorial AP-1 reporter mRNA; actives raise or lower the signal
Method in brief: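 Endogenous transcription-factor activity in human HepG2 liver cells is read through a cis-promoter reporter transcript, sampled 24 h after dosing. Detection uses RT-PCR with capillary electrophoresis; values come from bidirectional fitting relative to DMSO.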

[4] = ATG_AP_2_CIS: Attagene CIS-FACTORIAL HepG2 Assay for human Activator Protein 2 (AP-2) (AID 2282932); details: HepG2 AP-2 cis-reporter, Attagene transcription factor profiling; actives raise or lower the signal
Method in brief: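 Multiplexed mRNA reporter assay in HepG2: cis-regulated units report endogenous factor activity after 24 h treatment. Fluorescence from capillary electrophoresis of RT-PCR products gives the signal, with DMSO as baseline.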

[5] = ATG_BRE_CIS: Attagene CIS-FACTORIAL HepG2 Assay for human Bone Morphogenetic Protein (BMP) Response Element (BRE) (AID 2282933); details: HepG2 BMP response element reporter, Attagene transcription factor profiling; actives raise or lower the signal
Method in brief: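 Transient MRTU transfection of human HepG2 liver cells; 24 h compound treatment; total RNA isolated, reverse-transcribed, PCR-amplified, 6-FAM labelled, HpaI-cut, capillary electrophoresis. DMSO = negative control/baseline, bidirectional fit.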

[6] = ATG_E_Box_CIS: Attagene CIS-FACTORIAL HepG2 Assay for human Enhancer Box (E-box) (AID 2282936); details: HepG2 E-box cis-reporter transcription, actives raise or lower the signal
Method in brief: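 First, HepG2 cells receive multiple cis-regulated reporter constructs by transient transfection. Next, chemicals are applied for 24 h. Finally, reporter mRNA is quantified via RT-PCR and capillary electrophoresis, with DMSO as baseline.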

[7] = ATG_M_61_CIS: Attagene CIS-FACTORIAL HepG2 Assay for M61 Transcription Factor (Internal Marker) (AID 2282937); details: HepG2 Attagene CIS-FACTORIAL M61 internal marker reporter; actives raise or lower the signal
Method in brief: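 Cells were transfected with reporter units under cis-regulatory promoters, treated with chemicals for 24 h, then lysed for RNA. Reporter transcripts were quantified by RT-PCR and capillary electrophoresis, and activity was fitted bidirectionally against DMSO.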

[8] = ATG_EGR_CIS: Attagene CIS-FACTORIAL HepG2 Assay for human Early Growth Response 1 (EGR1) (AID 2282938); details: HepG2 Attagene CIS-FACTORIAL EGR reporter mRNA; actives raise or lower the signal
Method in brief: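 Endogenous TF activity in HepG2 liver cells was gauged through cis-promoter reporter constructs transiently transfected. After 24 h dosing, reporter mRNA was quantified by RT-PCR and capillary electrophoresis, and curves fitted in both directions versus DMSO.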

[9] = ATG_Ets_CIS: Attagene CIS-FACTORIAL HepG2 Assay for human Erythroblast Transformation Specific (ETS) (AID 2282941); details: HepG2 ETS cis-reporter transcription, actives raise or lower the signal
Method in brief: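 Human HepG2 hepatoma cells were transiently transfected with promoter-driven reporter constructs and treated for 24 hours. Reporter transcripts were quantified by RT-PCR with fluorescent primer extension; bidirectional curve fitting used DMSO as reference.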

[10] = target: Hepatocyte nuclear factor 3-beta (Homo sapiens) (UniProt Q9Y261); assay: ATG_FoxA2_CIS: Attagene CIS-FACTORIAL HepG2 Assay for human Forkhead box A2 (FOXA2) (AID 2282942); details: HepG2 cis-reporter transcription factor activity, 24 h; actives raise or lower the signal
Hepatocyte nuclear factor 3-beta (Homo sapiens), sequence (Q9Y261 whole entry, looked up): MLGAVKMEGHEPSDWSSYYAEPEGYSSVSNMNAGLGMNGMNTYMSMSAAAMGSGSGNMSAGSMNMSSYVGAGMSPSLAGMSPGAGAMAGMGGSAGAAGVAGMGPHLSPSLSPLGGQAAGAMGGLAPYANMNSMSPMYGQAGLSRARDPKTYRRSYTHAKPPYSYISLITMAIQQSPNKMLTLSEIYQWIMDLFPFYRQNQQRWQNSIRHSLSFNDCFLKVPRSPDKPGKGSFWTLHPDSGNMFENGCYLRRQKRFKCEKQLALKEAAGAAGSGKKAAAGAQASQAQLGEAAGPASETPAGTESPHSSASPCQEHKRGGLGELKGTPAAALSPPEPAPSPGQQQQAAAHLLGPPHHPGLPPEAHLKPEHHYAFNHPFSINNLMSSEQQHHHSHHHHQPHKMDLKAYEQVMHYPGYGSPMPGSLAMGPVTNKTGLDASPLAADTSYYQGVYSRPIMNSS
Method in brief: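 Endogenous transcription factor activity was read in HepG2 cells carrying transiently transfected cis-promoter reporter units. After 24 h dosing, reporter mRNA was quantified by RT-PCR and capillary electrophoresis, and values fitted bidirectionally versus DMSO.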

[11] = ATG_FoxO_CIS: Attagene CIS-FACTORIAL HepG2 Assay for human Forkhead box O (FoxO) (AID 2282943); details: HepG2 Attagene cis-reporter, FoxO element, mRNA; actives raise or lower the signal
Method in brief: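 Transfected HepG2 reporter cells exposed to test chemical for 24 h; reporter RNA measured by reverse transcription, PCR and fluorescent capillary electrophoresis; curves fitted for increases and decreases against DMSO.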

[12] = ATG_GATA_CIS: Attagene CIS-FACTORIAL HepG2 Assay for human GATA Binding Protein (AID 2282944); details: HepG2 GATA cis-element reporter, Attagene multiplex mRNA; actives raise or lower the signal
Method in brief: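 Transient MRTU transfection, HepG2, 24 h compound exposure. Total RNA → oligo(dT) RT → PCR → 6-FAM primer extension → HpaI cut → CE. Bidirectional fit vs DMSO.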

[13] = ATG_ISRE_CIS: Attagene CIS-FACTORIAL HepG2 Assay for human Interferon Regulatory Factor 1 (IRF1) binding to an Interferon-Stimulated Response Element (ISRE) (AID 2282948); details: HepG2 ISRE cis-reporter (Attagene), mRNA transcription readout; actives raise or lower the signal
Method in brief: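 Cell-based cis-reporter assay; HepG2; 24 h exposure; reporter mRNA by RT-PCR plus capillary electrophoresis fluorescence; activity in either direction scored relative to DMSO.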

[14] = ATG_M_32_CIS: Attagene CIS-FACTORIAL HepG2 Assay for M32 Transcription Factor (Internal Marker) (AID 2282949); details: HepG2 Attagene cis-factorial M32 reporter, mRNA; actives raise or lower the signal;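 further: background control marker of the multiplexed CIS panel rather than a real target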
Method in brief: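 Internal background marker read-out: RT-PCR/capillary electrophoresis fluorescence of reporter transcripts from transiently transfected HepG2 cells after 24 h chemical exposure. Activity fitted bidirectionally relative to DMSO negative control.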

[15] = ATG_M_06_CIS: Attagene CIS-FACTORIAL HepG2 Assay for M06 Transcription Factor (Internal Marker) (AID 2282950); details: HepG2 Attagene CIS-FACTORIAL M06 internal marker reporter; actives raise or lower the signal
Method in brief: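 Read-out is fluorescence of labelled reporter cDNA fragments resolved by capillary electrophoresis after RT-PCR. Cells: HepG2 carrying transfected cis-promoter reporter units, treated 24 h. Gain or loss of signal fitted relative to DMSO.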

[16] = target: Hepatocyte nuclear factor 6 (Homo sapiens) (UniProt Q9UBC0); assay: ATG_HNF6_CIS: Attagene CIS-FACTORIAL HepG2 Assay for human Hepatocyte Nuclear Factor 6 (HNF6) (AID 2282952); details: HepG2 Attagene cis-factorial HNF6 reporter transcription; actives raise or lower the signal
Hepatocyte nuclear factor 6 (Homo sapiens), sequence (Q9UBC0 whole entry, looked up): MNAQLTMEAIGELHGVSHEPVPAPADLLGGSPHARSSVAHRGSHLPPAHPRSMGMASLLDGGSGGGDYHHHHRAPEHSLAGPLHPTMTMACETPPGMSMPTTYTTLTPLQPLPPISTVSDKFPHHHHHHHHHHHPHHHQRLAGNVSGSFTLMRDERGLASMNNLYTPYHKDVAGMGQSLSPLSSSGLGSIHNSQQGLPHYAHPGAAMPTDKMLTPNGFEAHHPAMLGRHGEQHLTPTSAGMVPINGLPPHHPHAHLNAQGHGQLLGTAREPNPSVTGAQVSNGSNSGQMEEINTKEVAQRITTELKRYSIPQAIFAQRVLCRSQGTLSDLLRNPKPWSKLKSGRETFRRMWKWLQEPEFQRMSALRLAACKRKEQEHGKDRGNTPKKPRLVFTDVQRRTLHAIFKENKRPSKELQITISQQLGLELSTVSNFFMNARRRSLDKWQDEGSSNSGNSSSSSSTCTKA
Method in brief: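 Multiplexed mRNA reporter assay in transfected HepG2; 24 h dosing; RT-PCR plus capillary electrophoresis fluorescence; DMSO-referenced bidirectional curve fitting.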

[17] = ATG_MRE_CIS: Attagene CIS-FACTORIAL HepG2 Assay for human Metal Responsive Element (MRE) (AID 2282954); details: HepG2 MRE cis-reporter transcription, Attagene multiplex; actives raise or lower the signal
Method in brief: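 Fluorescent reporter fragments separated by capillary electrophoresis give mRNA induction for the MRE unit after 24 h treatment of transfected HepG2 cells. Endogenous transcription-factor activity is read; DMSO serves as negative control and baseline.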

[18] = ATG_Sox_CIS: Attagene CIS-FACTORIAL HepG2 Assay for human SRY-box transcription factor (SOX) (AID 2282960); details: HepG2 Attagene cis-factorial SOX reporter, mRNA; actives raise or lower the signal
Method in brief: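 Transient MRTU transfection of HepG2; 24 h compound incubation; TriZol RNA, oligo(dT) RT, PCR, 6-FAM primer extension, HpaI cut, CE. Bidirectional fit, DMSO = baseline.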

[19] = target: Transcription factor Sp1 (Homo sapiens) (UniProt P08047); assay: ATG_Sp1_CIS: Attagene CIS-FACTORIAL HepG2 Assay for human Specificity Protein 1 (Sp1) (AID 2282961); details: HepG2 Sp1 cis-reporter transcription, actives raise or lower the signal
Transcription factor Sp1 (Homo sapiens), sequence (P08047 whole entry, looked up): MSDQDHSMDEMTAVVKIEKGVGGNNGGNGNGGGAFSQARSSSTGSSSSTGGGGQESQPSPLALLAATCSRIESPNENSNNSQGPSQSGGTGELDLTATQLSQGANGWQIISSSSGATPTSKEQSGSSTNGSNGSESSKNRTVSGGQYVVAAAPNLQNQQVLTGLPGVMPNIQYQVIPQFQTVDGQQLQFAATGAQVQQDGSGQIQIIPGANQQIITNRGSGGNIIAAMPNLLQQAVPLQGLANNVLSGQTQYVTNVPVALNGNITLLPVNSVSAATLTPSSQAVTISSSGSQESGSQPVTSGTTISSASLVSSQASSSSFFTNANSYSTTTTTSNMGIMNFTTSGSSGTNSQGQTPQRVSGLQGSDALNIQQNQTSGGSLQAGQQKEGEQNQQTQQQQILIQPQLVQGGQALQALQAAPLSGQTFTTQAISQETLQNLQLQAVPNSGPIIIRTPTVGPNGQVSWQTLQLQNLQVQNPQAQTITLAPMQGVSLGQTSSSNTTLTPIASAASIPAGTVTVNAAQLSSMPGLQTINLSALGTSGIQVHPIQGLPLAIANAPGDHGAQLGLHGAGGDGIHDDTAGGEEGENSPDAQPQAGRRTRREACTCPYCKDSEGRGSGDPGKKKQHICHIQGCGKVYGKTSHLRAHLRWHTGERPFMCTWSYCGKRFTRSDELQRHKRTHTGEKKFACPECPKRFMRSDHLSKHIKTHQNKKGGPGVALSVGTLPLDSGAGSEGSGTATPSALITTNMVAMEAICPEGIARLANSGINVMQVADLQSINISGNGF
Method in brief: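 Endogenous Sp1 activity was gauged in human liver HepG2 cells bearing transfected reporter units under a cis-regulating promoter. After 24 h dosing, reporter mRNA was quantified by RT-PCR with capillary electrophoresis, and activity fitted bidirectionally versus DMSO.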

[20] = target: Signal transducer and activator of transcription 3 (Homo sapiens) (UniProt P40763); assay: ATG_STAT3_CIS: Attagene CIS-FACTORIAL HepG2 Assay for human Signal Transducer and Activator of Transcription 3 (STAT3) (AID 2282963); details: HepG2, Attagene cis-factorial STAT3 reporter transcription; actives raise or lower the signal
Signal transducer and activator of transcription 3 (Homo sapiens), sequence (P40763 whole entry, looked up): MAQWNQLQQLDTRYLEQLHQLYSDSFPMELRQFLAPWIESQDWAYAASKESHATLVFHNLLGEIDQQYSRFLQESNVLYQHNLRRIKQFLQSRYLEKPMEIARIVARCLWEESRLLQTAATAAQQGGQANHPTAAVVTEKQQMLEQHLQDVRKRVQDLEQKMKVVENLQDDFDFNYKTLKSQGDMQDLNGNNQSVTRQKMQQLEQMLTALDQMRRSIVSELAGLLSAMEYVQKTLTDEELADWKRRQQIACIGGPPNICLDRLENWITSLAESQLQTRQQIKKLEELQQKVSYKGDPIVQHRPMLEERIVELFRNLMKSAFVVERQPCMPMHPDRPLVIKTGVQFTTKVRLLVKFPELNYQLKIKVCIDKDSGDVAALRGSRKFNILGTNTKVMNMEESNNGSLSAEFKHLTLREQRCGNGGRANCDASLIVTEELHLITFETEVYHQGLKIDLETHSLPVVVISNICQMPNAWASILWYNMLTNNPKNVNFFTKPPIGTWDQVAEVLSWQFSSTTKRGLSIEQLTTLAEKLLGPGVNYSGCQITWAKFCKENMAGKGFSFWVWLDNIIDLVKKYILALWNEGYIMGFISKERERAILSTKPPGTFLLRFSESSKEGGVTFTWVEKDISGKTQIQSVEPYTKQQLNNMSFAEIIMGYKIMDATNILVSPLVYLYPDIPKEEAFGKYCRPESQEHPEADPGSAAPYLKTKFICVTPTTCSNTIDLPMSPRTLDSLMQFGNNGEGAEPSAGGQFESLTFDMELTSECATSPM
Method in brief: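 Values derive from bidirectional fits relative to DMSO of reporter mRNA levels, measured by RT-PCR with capillary electrophoresis, in HepG2 cells carrying transiently transfected cis-regulated reporter units and exposed 24 h.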

Measured: AC50

CNC(=O)Oc1cc(C)c(SC)c(C)c1
active: [2] 17.4 µM | [8] 100 µM | [13] 100 µM | [17] 74.2 µM | [18] 27.1 µM
inactive: all other assays above

Clc1ccc(-c2ccccc2)cc1
active: [2] 139 µM | [3] 170 µM | [19] 117 µM
inactive: all other assays above

O=C(O)c1cc[c]([Hg][Cl])cc1
active: [17] 7.75 µM | [19] 11.1 µM
inactive: all other assays above

ClCCCCCCCl
inactive: all assays above

CCC(C)c1cc([N+](=O)[O-])cc([N+](=O)[O-])c1OC(=O)C=C(C)C (stereo not given)
active: [1] 100 µM | [3] 25.1 µM | [5] 8.06 µM | [6] 17.7 µM | [8] 27.7 µM | [9] 100 µM | [11] 57.3 µM | [13] 141 µM | [17] 27.5 µM | [18] 53.7 µM | [19] 26.2 µM | [20] 80.1 µM
inactive: [2] | [4] | [7] | [10] | [12] | [14] | [15] | [16]

C[N+](C)(C)CC(=O)O
inactive: all assays above

CN(N=O)c1ccccc1
inactive: all assays above

O=c1[nH]c(Cl)c(Cl)cc1Cl
inactive: all assays above

N#Cc1cc(I)c(O)c(I)c1
active: [3] 100 µM | [19] 100 µM
inactive: all other assays above

Nc1ccc([N+](=O)[O-])cc1N
inactive: all assays above

COC(C)(C)CCC[C@H](C)C/C=C/C(C)=C/C(=O)OC(C)C
active: [2] 100 µM | [3] 112 µM | [5] 84.6 µM | [8] 82.3 µM | [17] 36.6 µM
inactive: all other assays above

C[N+](=O)[O-]
inactive: all assays above

Nc1c(Cl)c(Cl)c(Cl)c(Cl)c1Cl
active: [2] 34.2 µM
inactive: all other assays above

CCOP(=O)(OCC)Oc1ccc([N+](=O)[O-])cc1
inactive: all assays above
